Screening data deposited in PubChem by several laboratories.
rCAG RNA binder: r(CAG) repeat RNA binding. actives 1.3% (n = 370,000). TO-PRO-1 dye displacement fluorescence. inhibition, % at 3 µM;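 active = inhibition above the plate cutoff, the mean of all test compounds on that plate plus 3 SD, cut at about 35% in these data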;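 also: 0% = DMSO alone and 100% = 100 µM mitoxantrone as full dye displacement; higher means more dye released from RNA so lower well fluorescence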
FAS-TE inh: blocks the thioesterase domain of human fatty acid synthase | inhibition, % at 15 µM | actives 0.67% (n = 360,000) | recombinant FAS-TE, OMFH fluorogenic substrate, fluorescence endpoint | P49327;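 active = compounds whose normalised, plate-corrected inhibition of enzyme fluorescence in the single-dose primary screen is 50% or more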;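 also: 0% = DMSO with enzyme and 100% = substrate without enzyme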
Target sequence (P49327 whole entry, looked up, the tested form may be a part): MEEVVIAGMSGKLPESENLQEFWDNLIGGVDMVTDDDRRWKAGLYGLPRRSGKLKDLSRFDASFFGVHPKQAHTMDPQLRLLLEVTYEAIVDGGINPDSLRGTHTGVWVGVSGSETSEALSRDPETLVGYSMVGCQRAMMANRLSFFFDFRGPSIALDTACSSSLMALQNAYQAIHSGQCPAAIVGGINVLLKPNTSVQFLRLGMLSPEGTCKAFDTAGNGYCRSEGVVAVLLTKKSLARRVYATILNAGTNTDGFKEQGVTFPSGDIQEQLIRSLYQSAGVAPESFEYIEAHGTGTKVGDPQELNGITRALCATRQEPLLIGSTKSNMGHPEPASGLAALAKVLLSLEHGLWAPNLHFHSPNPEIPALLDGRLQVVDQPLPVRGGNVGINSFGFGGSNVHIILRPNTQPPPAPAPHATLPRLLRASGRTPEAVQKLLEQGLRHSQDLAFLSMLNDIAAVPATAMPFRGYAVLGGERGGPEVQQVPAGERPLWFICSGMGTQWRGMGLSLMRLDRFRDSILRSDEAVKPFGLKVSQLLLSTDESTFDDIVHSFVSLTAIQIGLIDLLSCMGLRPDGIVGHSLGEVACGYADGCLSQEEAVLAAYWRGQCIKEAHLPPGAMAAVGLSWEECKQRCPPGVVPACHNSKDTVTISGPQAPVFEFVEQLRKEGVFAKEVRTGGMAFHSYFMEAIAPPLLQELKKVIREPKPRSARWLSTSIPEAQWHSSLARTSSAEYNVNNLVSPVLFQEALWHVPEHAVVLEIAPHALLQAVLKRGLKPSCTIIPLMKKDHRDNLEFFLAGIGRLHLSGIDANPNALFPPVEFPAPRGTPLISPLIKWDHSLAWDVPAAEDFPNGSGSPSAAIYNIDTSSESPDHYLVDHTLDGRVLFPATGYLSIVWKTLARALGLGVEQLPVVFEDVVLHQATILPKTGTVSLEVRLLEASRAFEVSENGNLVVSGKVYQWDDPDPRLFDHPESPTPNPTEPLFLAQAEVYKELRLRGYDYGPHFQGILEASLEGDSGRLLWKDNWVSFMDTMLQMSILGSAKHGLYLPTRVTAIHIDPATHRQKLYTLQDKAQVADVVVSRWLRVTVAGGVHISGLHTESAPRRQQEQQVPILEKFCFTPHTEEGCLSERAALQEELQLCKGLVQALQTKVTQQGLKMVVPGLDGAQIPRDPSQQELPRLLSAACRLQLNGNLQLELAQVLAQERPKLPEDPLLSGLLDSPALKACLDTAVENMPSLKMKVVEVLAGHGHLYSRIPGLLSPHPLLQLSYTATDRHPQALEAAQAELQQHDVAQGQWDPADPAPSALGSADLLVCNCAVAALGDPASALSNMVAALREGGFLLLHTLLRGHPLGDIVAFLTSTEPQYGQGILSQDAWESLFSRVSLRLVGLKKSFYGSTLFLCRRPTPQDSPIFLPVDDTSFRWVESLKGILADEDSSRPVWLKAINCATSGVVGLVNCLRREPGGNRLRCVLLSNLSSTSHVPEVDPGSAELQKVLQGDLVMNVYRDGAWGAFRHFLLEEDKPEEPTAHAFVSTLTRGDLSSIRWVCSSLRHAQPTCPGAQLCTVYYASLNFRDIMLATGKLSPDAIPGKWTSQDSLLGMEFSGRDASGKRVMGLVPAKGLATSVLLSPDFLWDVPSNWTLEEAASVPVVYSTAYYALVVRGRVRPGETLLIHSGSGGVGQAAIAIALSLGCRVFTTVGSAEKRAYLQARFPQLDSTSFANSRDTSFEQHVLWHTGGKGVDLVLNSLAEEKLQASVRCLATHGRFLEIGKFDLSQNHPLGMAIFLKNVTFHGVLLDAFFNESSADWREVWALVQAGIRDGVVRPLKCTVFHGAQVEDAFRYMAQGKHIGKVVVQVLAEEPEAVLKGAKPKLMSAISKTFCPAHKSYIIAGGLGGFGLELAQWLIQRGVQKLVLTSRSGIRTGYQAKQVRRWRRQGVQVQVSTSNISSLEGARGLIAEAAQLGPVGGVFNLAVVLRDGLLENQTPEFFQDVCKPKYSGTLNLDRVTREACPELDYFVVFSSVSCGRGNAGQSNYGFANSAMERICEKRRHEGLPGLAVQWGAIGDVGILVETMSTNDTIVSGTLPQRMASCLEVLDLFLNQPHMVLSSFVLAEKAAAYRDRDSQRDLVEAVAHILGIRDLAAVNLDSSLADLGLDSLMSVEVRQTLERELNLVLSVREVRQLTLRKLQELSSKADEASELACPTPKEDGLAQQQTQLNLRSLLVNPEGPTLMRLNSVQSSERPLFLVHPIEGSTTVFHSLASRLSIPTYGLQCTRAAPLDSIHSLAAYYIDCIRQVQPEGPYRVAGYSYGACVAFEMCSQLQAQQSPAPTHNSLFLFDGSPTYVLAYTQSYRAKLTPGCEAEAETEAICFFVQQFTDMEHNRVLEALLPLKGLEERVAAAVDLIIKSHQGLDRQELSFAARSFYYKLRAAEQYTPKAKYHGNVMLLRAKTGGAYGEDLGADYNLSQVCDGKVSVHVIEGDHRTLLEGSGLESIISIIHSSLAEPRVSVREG
NR3A LBD binder: NR3A (human) ligand-binding domain modulation; NR3A LBD differential scanning fluorimetry, Tm shift; 0% = protein alone, 100% = glycine-bound protein; actives 2.5% (n = 340,000); Tm shift relative to glycine control, % at 25 µM;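 active = melting temperature shift of at least 10% of the positive control shift, at one fixed dose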
NadD block: blocks S. aureus nicotinate mononucleotide adenylyltransferase | purified NadD enzyme, colorimetric absorbance read-out | inhibition, % at 20 µM | actives 0.78% (n = 360,000) | AID 602399; in the data active = inhibition above about 26%
rCAG binder conf: r(CAG) RNA repeat binding, confirmation; AID 652065; actives 70% (n = 4,300); shares compounds with rCAG RNA binder; TO-PRO-1 dye displacement fluorescence; inhibition, % at 3 µM;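 active = inhibition above a per-plate cutoff, the mean inhibition of sample wells plus 3 SD, cut at about 35% in these data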;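 also: loss of TO-PRO-1 fluorescence as compound displaces dye from 1x1 AA loop RNA; 0% = DMSO only wells and 100% = 100 µM mitoxantrone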
DNA CAG counter: disrupts DNA CAG TO-PRO-1 complex, flagging rCAG hits | shares compounds with rCAG RNA binder | actives 94% (n = 4,300) | inhibition, % at 3 µM | d(CAG) DNA oligo TO-PRO-1 dye displacement, fluorescence;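 active = inhibition above its plate's cutoff, the mean test-well inhibition plus 3 SD, cut at about 4.8% in these data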;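 also: 0% = DNA dye mix with DMSO and 100% = 100 µM mitoxantrone; hits displace the dye from DNA and so lower well fluorescence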
dCAG dye DR: disrupts DNA CAG TO-PRO-1 complex in dose response | shares compounds with rCAG RNA binder | DNA CAG/GTC duplex TO-PRO-1 dye displacement fluorescence | IC50, µM | actives 20% (n = 250) | AID 686960; in the data active = IC50 below about 10 µM
* hit, by the source's call; i = inactive; / = no result shown. Most compounds without a hit are left out; they make up all but 4.3% or so of the library.

SMILES	rCAG RNA binder	FAS-TE inh	NR3A LBD binder	NadD block	rCAG binder conf	DNA CAG counter	others
Cc1ccc(NS(=O)(=O)c2ccc(C)c(C(=O)Nc3ccc(S(=O)(=O)Nc4onc(C)c4C)cc3)c2)cc1	64.1*	-5.8	0.5	10.5	69.9*	34.7*
COc1ccc(NS(=O)(=O)c2ccc3nc(COc4ccc5ccccc5c4)[nH]c3c2)cc1	50.8*	25.2	25.4*	29.7	19.4	14.4*
O=C(NNC(=S)Nc1ccc(Cl)cc1Cl)c1ccc(N2CCOCC2)c([N+](=O)[O-])c1	95.1*	14.9	23.9*	3.8	87.3*	62.9*
O=C(O)c1ccccc1C(=O)Nc1nc(-c2ccc3ccccc3c2)cs1	70.2*	0.1	-9.1	0.6	63.3*	26.3*
COc1cc(/C=C2\C(=N)N3N=C(C)SC3=NC2=O)cc(OC)c1OCCOc1ccccc1C	13.9	0.3	-8.0	3.3	/	/
Cc1ccc(NC2=Nc3ccccc3N3C2=Nc2c(c(C)nn2-c2ccccc2)C3c2ccc(O)c(O)c2)cc1 (configuration not stated)	57.4*	28.2	14.9*	61.2*	63.5*	41.6*
COC(=O)C1=C(C)N(Cc2ccccc2C(F)(F)F)C(=NCc2cc(OC)c(OC)c(OC)c2)NC1c1cccc(C(F)(F)F)c1 (configuration not stated)	-1.6	/	/	/	/	/
O=c1[nH]c(Nc2ccccc2)cc2cc(Br)ccc12	37.5*	30.0	-13.6	2.0	13.8	15.2*
COc1ccc(C(=O)/C=C/Nc2ccc([N+](=O)[O-])cc2)cc1	5.6	-10.1	-10.7	8.5	/	/
O=c1cc(-c2ccccc2)nc2c(-c3ccccc3)c(C(F)(F)F)[nH]n12	91.8*	25.4	7.7	11.2	76.8*	41.6*
O=C(Nc1ccccc1)OC[C@@H]1CSCCS(=O)(=O)N1	0.1	/	/	/	/	/
Fc1cccc(Cc2c(-c3cccc(Br)c3)nc3ccc(Br)cn23)c1	54.6*	12.6	/	17.3	6.6	3.7
O=C(CSc1nc2cc(C(=O)O)ccc2c(=O)n1-c1ccc(F)cc1)Nc1ccc(F)c(F)c1F	38.6*	4.4	2.7	0.7	15.1	3.1
CCOC(=O)[C@]12CCCCC/C=C\1N(Cc1ccc(OC)cc1)C(=O)[C@H]2CC(=O)NCc1ccccc1	3.5	/	/	/	/	/
COc1cc(/C=C2/S/C(=N/S(=O)(=O)c3ccccc3)NC2=O)c([N+](=O)[O-])cc1OC	78.0*	-0.4	-3.5	7.5	76.7*	41.1*
COc1ccc(CNc2cccc3[nH]c(C(F)(F)F)nc23)cc1OC	43.7*	1.7	-2.3	-0.5	12.7	9.4*
O=C(Cc1ccccc1F)N1CCC(n2nnc3ncccc32)CC1	2.8	/	/	/	/	/
CCCCN(Cc1ccccc1)S(=O)(=O)c1ccc2[nH]c(=O)oc2c1	39.5*	-4.8	-3.8	-1.1	29.0	8.0*
C=C(C)CSc1nc2sc(C)c(C)c2c(=O)n1C	0.8	/	/	/	/	/
COc1ccccc1NS(=O)(=O)c1ccc(OC)c([N+](=O)[O-])c1	1.3	2.2	-0.8	2.7	/	/
C=CCn1c(COc2ccc(C)cc2)nnc1SCC(=O)c1ccc(-c2ccccc2)cc1	9.3	/	/	/	/	/
O=C(CC(CC(=O)c1ccc(Cl)cc1)c1ccccc1C(=O)O)c1ccc(Cl)cc1	42.3*	16.5	-1.4	1.6	53.8*	12.6*
CCOc1ccccc1-c1c2cc(O)c(=O)cc-2oc2cc(O)c(O)cc12	/	-160.7	-9.4	26.6	/	/
O=C(COc1cccc2ccccc12)Nc1cc(Cl)ccc1C(=O)O	74.9*	19.4	7.9	2.2	70.4*	30.1*	dCAG dye DR=i
COC(=O)Cc1c([C@H](C)[C@@H](OC)c2ccccc2Br)nnn1Cc1ccccc1	1.8	/	/	/	/	/
CCOc1cc(/C=N/N=C2/NC(=O)C(CC(=O)O)S2)ccc1OS(=O)(=O)c1ccc(C)cc1 (configuration not stated)	55.9*	-3.1	0.2	5.7	36.3*	9.7*
COc1ccc(S(=O)(=O)N2CCCCC2)cc1NS(=O)(=O)c1cc(Cl)ccc1Cl	36.2*	-1.1	-8.5	0.8	38.7*	10.0*
